An excerpt weighted towards active compounds, which were near 19% of everything screened.
TDP1 cell noCPT: qHTS for Inhibitors of human tyrosyl-DNA phosphodiesterase 1 (TDP1): qHTS in cells in absence of CPT | DT40 Tdp1-/- hTDP1 cells, no CPT, ATP luminescence, 48 h | 420,000 compounds, 15% hits | Potency, µM (titrated, usually from 46.2 µM), for inactives: at the highest dose activity change, negative = growth inhibition, actives largely listed as inhibitors; note: potency is the fitted concentration of half-maximal effect; nearly all actives have a fitted effect of over 55% in size
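Chicken DT40 Tdp1-/- cells complemented with human TDP1, screened without camptothecin (DMSO vehicle only), 400 cells/well. Compounds pin-transferred, cells incubated at 37 °C for at least 48 hr. Growth read as ATP-dependent luminescence (CellTiter-Glo, 30 min at RT).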
Giardia kill: kills Giardia lamblia; AID 540267; 340,000 compounds, 0.15% hits; Giardia lamblia trophozoite viability; activity change, % at 7.66 µM, hits read low; in the data active = activity change below about -80%; inconclusive = between about -30% and that limit;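 note: parasites exposed to compound for two days anaerobically before the ATP read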
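Trophozoites 100 cells/well + cpd; 48 hrs, 37 deg C, anaerobic. ATPLite 1-Step added, 15-30 min RT, luminescence read (ATP-based viability).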
ELG1 repair inh: ELG1-dependent DNA repair inhibition; HEK293T ELG1-luciferase reporter, luminescence, 16 h; DNA damage induced by 5-fluorouridine; Potency, µM (titrated, usually from 46.1 µM), inactives show at the highest dose activity change, negative = inhibition, most hits filed as inhibitors; 330,000 compounds, 2.3% hits; AID 504467; note: potency is the fitted concentration of half-maximal effect; nearly all actives have a fitted effect of over 55% in size
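In this reporter screen, reduction of luminescence relative to DMSO vehicle indicated activity. Compounds and 5-fluorouridine were added together to 2,000 cells per well, incubated for 16 hr at 37 °C, then developed with ONE-Glo.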
IL1B secr inh: inhibitors of inflammasome signaling (IL-1 beta secretion) | activity change, % at 57.5 µM | 360,000 compounds, 4.7% hits | THP-1 LPS/ATP IL-1B secretion, AlphaLISA, 16 h; hits give low values; in the data active = activity change below about -50%; inconclusive = mostly about -30% to -49%
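Secreted IL-1B measured by AlphaLISA bead assay after 16 h compound exposure of THP-1 cells; compounds (final up to 57.5 uM) added 1 h before LPS (250 ng/mL) and ATP (1.25 mM) stimulation; lower signal means less secretion.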
TDP1 block: inhibitors of human tyrosyl-DNA phosphodiesterase TDP1. 350,000 compounds, 0.28% hits. Q9NUW8. Potency, µM (titrated, usually from 130 µM), inactives show top-dose activity change, negative = inhibition, actives largely listed as inhibitors. recombinant TDP1, AlphaScreen DNA substrate cleavage. AID 485290; note: potency is the fitted concentration of half-maximal effect; nearly all actives have a fitted effect of over 40% in size
Target sequence (Q9NUW8 whole entry, looked up): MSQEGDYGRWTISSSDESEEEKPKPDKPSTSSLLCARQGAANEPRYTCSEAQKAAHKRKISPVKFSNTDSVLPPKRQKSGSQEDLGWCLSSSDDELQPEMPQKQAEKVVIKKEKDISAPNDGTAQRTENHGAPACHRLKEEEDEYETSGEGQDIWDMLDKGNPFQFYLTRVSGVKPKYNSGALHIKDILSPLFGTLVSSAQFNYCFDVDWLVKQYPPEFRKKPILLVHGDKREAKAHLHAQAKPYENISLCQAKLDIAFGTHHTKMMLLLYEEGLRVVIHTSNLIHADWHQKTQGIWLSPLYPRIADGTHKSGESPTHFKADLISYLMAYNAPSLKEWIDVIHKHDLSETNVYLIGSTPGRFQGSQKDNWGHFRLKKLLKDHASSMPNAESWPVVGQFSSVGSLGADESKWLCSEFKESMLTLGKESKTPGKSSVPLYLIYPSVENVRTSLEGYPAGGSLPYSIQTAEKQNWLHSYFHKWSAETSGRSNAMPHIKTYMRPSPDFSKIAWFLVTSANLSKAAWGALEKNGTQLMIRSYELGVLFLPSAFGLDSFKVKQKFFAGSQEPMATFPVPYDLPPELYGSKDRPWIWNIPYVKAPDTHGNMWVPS
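Here, a 5' biotin and 3' phosphotyrosine-FITC DNA oligonucleotide reports Tdp1 activity: intact substrate bridges AlphaScreen beads, while cleavage leaves a 3' phosphate and drops signal. All incubations at room temperature.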
TDP1 cell CPT: DT40-hTDP1 cell growth loss with CPT | chicken DT40 Tdp1-/-;hTDP1 cells + 20 nM CPT, ATP luminescence, 48 h | Potency, µM (top dose mostly 46.2 µM), without a hit: at the highest dose activity change, negative = growth inhibition, hits mostly inhibitors | 420,000 compounds, 12% hits | AID 686979; note: potency is the fitted concentration of half-maximal effect; nearly all actives have a fitted effect of over 55% in size
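Cell growth measured by CellTiter-Glo luminescence after a minimum 48 h, 37 C compound exposure with 20 nM CPT in Tdp1-knockout DT40 cells stably expressing hTDP1, seeded 400/well; qHTS titration format.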
Numbers without * were called inactive; u = inconclusive; x = no result given; [ ] = remark or other dose. Unless noted, calls come from the whole dose curve; as a rule, active = well fitted curve in the direction sought with a large enough effect; inconclusive = small, poorly fitted or top-dose-only effect, or another doubt; inactive = no such curve, though single readings can be large; an effect the other way counts as inactive or inconclusive. % is set by controls: 0 for no effect and ±100 for the full control effect.

SMILES	TDP1 cell noCPT	Giardia kill	ELG1 repair inh	IL1B secr inh	TDP1 block	TDP1 cell CPT
COc1cccc(-c2noc(COc3ccccc3Cl)n2)c1	-2.8%	x	x	x	-14.7%	17.0%
Cc1cnc(CNC(=O)c2csc([C@@H]3C[C@H](O)[C@@H](CO)O3)n2)cn1	-17.3%	x	x	-9.8	x	1.0%
COc1ccc(-c2csc(C(O)c3ccc(F)c(F)c3)n2)cc1 (stereo unspecified)	13µM*	x	x	6.0	x	18.4µM*
O=C(OCC(=O)N1CCOCC1)c1cc(S(=O)(=O)N2CCOCC2)c(Cl)cc1Cl	-0.1%	6.1	u	-84.4*	0.1%	-11.8%
c1ccc2c(c1)ncn2CCCCOc1ccc2c(c1)CCC2	29.1µM*	11.0	u	-29.3	11.7%	u
CCC1CCCCN1C(=O)COc1c(Br)cc(Br)c2cccnc12 (stereo unspecified)	u	16.6	u	-14.9	2.6%	u
Cc1ccc(C(=O)Nc2nnc(SCC(=O)N3CCCc4ccccc43)s2)cc1	u	-125.5*	u	0.0	1.8%	6.2%
CC(=O)Nc1ccc(NC(=O)c2cccc3c2-c2ccccc2C3=O)cc1	18.4µM*	7.2	-5.4%	5.6	-2.6%	20.6µM*
Cc1ccc(NC(=O)C2CCCN(S(=O)(=O)c3cccc4cccnc34)C2)c(C)c1 (stereo unspecified)	u	x	x	x	3.8%	u
CC1CN(Cc2c(O)ccc3c(=O)c(-c4ccccc4)coc23)CC(C)O1 (stereo unspecified)	-29.5%	18.7	u	-8.9	0.0%	3.3%
CC(Oc1ccc(F)cc1)C(=O)Nc1nc(-c2ccccn2)cs1 (stereo unspecified)	5.17µM*	5.9	u	-102.2*	x	1.3µM*
CSc1ccccc1NC(=O)CO/N=C(\C)c1cc2ccccc2o1	u	1.7	u	u	2.7%	u
C=CCN1CCN(C(c2cccc(OC)c2OC)c2nnnn2CCC(C)C)CC1 (stereo unspecified)	23.1µM*	6.2	3.2%	6.1	6.1%	25.9µM*
CC(=O)Nc1ccc(S(=O)(=O)Oc2ccc(/C=N/NC(=O)c3ccc(Cl)cc3)cc2)cc1	16.4µM*	4.5	u	-2.6	3.9%	20.6µM*
Cc1cc(C(=O)Cn2nc(C(=O)O)c3ccccc3c2=O)c(C)n1CCc1ccc(F)cc1	u	-16.8	u	-4.8	8.2%	16.4µM*
O=C(N/N=C/c1ccc(F)cc1)c1cc(-c2ccc3c(c2)OCO3)n[nH]1	23.1µM*	4.7	6.2%	-11.3	x	15.1%
CCOC(=O)CCCCC1C(CCCC(=O)OCC)C=NN1C (stereo unspecified)	-0.4%	-2.4	x	6.7	x	u
CCOC(=O)N1CCN(Cc2nc3cc(NC(=O)CC(C)C)ccc3n2CC)CC1	9.2µM*	4.3	u	-16.7	x	14.6µM*
NCCCNC(=O)Cn1c(=O)c2c3c(sc2n(Cc2ccccc2)c1=O)CCCC3	u	-22.2	-6.4%	3.0	x	20.6µM*
COc1ccc(CC(=O)OCC(=O)Nc2ccc3[nH]c(=O)[nH]c3c2)cc1OC	-2.4%	x	x	-1.5	x	2.6%
OCC[C@H]1C[C@@H](O)[C@H](O)[C@@]2(Cc3ccccc3O2)O1	-0.7%	13.5	0.6%	6.4	-2.8%	-4.8%
O=C(C[C@H]1C[C@H](C(=O)N2CCOCC2)[C@@]2(CCC3CCCC3)c3[nH]c4cc(-c5ccco5)ccc4c3CCN2C1=O)NCc1ccco1	16.4µM*	-5.2	u	-55.3*	-6.2%[56.1 µM]	u
CC1CC=CC2C1C(=O)N(Cc1ccccc1)C2c1ccc(-c2ccc(F)cc2)cc1F (stereo unspecified)	x	6.5	x	x	-2.6%	x
Cc1ccc(NC(=O)CSc2nc(-c3cccs3)cc(C(F)(F)F)n2)cc1C	5.8µM*	x	x	x	2.1%	7.31µM*
COc1ccc(Cl)cc1N=Nc1ncc[nH]1	u	x	x	x	7.3%	u
CN(Cc1ccccc1)S(=O)(=O)c1ccc(Cl)c(C(=O)NCc2ccc3c(c2)OCO3)c1	u	-17.3	u	-2.8	5.6%	u
